Measurements as given in the supplement of paper PMC11732987, “Enantioselective OTUD7B fragment discovery through chemoproteomics screening and high-throughput optimisation” (Communications Chemistry, 2025).

What was measured:
Assay in all cases: log2 ratio of Biotin-Ahx-Ub-VS probe labelling (fragment/DMSO); higher = less target engagement (more negative = stronger competition), active = hit call of the paper (q ≤ 0.05, log2 ratio ≤ -1)
Conditions in all cases: compound concentration: 200 uM; treatment time: 3 h
ALG13 = target: T1, ALG13 (UniProt Q9NP73)
T1 sequence (whole entry): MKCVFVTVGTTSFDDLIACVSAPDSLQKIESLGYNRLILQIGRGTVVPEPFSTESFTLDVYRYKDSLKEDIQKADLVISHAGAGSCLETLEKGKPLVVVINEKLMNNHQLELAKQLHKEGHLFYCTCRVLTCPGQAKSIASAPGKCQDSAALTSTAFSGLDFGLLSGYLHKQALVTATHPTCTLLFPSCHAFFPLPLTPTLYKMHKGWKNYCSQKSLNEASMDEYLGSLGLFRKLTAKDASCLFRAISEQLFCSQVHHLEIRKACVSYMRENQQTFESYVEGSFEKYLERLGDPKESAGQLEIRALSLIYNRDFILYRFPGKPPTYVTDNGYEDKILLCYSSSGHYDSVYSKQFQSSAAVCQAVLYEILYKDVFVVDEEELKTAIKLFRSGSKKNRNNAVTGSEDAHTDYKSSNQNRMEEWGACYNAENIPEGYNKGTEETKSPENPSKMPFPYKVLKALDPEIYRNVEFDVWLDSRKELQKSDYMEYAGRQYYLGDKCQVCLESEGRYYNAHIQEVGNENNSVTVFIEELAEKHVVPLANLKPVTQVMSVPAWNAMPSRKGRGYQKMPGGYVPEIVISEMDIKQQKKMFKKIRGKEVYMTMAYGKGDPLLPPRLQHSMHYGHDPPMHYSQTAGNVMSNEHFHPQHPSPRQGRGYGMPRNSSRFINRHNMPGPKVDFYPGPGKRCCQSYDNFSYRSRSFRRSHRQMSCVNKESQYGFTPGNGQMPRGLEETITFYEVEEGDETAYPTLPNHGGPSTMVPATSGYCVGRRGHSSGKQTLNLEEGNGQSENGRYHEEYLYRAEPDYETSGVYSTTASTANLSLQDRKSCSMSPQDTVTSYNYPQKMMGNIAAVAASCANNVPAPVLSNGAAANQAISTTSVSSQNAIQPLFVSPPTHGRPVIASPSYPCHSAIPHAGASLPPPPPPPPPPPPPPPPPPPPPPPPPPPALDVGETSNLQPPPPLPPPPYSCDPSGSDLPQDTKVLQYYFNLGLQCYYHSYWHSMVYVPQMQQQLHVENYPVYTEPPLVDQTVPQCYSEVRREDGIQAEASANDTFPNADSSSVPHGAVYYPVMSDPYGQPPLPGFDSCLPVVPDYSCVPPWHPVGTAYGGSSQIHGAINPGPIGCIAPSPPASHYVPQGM
In short: (§1)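 Using Biotin-Ahx-Ub-VS at 0.5 µM final for 1 h, DUBs were labelled in HEK293T lysate (495 µg per sample) that had first been treated in triplicate with fragment at 200 µM or vehicle for 3 h. NeutrAvidin enrichment, LysC and trypsin digestion and diaPASEF LC-MS/MS followed. Spectronaut label-free quantities were global-median-normalised. Values are average log2 fragment/vehicle ratios by unpaired t-test, using proteins with ≥2 unique peptides.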

ATXN3 = ATXN3 (UniProt P54252)
ATXN3, sequence (P54252 whole entry): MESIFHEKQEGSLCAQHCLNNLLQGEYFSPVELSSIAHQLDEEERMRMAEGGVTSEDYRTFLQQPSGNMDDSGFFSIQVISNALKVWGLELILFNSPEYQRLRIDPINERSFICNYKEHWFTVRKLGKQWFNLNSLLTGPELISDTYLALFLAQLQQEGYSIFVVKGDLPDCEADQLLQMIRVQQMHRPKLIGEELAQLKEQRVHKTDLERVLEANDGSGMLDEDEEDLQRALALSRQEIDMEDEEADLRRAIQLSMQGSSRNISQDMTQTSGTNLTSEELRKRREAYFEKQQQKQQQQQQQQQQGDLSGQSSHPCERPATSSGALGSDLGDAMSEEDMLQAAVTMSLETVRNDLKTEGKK
In short: as §1

BAP1 = target: T2, BAP1 (UniProt Q92560)
T2 sequence (whole entry): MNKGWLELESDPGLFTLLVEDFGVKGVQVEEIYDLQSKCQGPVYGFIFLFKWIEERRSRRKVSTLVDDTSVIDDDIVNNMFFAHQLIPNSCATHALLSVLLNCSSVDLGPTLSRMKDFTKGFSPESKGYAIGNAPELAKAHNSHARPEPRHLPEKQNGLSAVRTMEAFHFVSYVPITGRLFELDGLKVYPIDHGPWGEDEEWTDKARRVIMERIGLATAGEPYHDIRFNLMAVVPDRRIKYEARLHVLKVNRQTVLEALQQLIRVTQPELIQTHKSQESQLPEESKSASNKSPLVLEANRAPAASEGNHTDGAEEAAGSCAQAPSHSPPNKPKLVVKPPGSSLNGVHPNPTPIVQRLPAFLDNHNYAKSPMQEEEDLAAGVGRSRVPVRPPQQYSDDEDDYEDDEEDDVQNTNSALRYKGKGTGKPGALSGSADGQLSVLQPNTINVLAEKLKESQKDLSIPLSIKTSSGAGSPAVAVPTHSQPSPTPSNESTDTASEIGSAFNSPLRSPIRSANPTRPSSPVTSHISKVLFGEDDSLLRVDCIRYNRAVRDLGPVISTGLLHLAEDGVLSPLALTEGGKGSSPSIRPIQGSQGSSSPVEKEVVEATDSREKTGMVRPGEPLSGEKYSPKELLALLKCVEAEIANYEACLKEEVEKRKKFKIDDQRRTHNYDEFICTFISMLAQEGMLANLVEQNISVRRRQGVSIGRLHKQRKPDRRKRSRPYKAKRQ
In short: as §1

EIF3F = EIF3F (UniProt O00303)
EIF3F, sequence (O00303 whole entry): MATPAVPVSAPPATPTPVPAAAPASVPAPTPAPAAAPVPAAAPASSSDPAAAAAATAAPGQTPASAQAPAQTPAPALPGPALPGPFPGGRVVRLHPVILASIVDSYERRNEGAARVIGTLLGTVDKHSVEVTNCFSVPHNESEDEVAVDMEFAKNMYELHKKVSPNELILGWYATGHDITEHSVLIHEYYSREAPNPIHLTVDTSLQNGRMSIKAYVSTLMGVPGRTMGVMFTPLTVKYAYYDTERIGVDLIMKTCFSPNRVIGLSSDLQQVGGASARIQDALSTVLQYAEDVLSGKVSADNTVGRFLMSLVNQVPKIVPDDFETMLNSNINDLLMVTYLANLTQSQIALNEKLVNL
In short: as §1

EIF3H = EIF3H (UniProt O15372)
EIF3H, sequence (O15372 whole entry): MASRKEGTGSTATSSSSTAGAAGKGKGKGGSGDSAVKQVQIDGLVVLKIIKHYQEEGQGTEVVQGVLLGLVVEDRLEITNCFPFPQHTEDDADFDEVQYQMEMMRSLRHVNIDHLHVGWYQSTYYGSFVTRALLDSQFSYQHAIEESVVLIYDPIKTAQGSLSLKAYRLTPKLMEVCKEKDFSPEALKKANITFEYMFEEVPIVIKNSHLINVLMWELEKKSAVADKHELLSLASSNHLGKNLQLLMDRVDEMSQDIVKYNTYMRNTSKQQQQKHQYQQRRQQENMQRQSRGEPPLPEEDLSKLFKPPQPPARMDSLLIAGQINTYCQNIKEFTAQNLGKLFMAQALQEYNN
In short: as §1

FAM105A = target: T3, FAM105A (UniProt Q9NUU6)
T3 sequence (whole entry): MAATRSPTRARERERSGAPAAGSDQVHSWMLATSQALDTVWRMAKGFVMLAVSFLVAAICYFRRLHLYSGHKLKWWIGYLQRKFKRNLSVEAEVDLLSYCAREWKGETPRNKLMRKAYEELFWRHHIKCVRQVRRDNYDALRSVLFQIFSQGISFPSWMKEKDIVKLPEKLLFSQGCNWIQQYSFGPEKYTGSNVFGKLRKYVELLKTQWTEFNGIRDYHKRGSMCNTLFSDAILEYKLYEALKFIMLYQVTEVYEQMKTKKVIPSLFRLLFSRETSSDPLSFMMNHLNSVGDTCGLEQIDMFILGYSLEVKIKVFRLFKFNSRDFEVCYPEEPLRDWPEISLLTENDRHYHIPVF
In short: as §1

OTUB1 = OTUB1 (UniProt Q96FW1)
OTUB1, sequence (Q96FW1 whole entry): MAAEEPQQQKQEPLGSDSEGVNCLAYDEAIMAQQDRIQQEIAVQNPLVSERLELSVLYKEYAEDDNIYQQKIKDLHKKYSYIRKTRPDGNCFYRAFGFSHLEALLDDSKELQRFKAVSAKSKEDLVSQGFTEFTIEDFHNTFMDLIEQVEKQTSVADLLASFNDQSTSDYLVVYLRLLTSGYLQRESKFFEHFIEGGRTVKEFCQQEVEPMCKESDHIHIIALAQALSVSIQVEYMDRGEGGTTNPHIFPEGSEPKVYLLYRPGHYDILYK
In short: as §1

OTUD4 = target: T4, OTUD4 (UniProt Q01804)
T4 sequence (whole entry): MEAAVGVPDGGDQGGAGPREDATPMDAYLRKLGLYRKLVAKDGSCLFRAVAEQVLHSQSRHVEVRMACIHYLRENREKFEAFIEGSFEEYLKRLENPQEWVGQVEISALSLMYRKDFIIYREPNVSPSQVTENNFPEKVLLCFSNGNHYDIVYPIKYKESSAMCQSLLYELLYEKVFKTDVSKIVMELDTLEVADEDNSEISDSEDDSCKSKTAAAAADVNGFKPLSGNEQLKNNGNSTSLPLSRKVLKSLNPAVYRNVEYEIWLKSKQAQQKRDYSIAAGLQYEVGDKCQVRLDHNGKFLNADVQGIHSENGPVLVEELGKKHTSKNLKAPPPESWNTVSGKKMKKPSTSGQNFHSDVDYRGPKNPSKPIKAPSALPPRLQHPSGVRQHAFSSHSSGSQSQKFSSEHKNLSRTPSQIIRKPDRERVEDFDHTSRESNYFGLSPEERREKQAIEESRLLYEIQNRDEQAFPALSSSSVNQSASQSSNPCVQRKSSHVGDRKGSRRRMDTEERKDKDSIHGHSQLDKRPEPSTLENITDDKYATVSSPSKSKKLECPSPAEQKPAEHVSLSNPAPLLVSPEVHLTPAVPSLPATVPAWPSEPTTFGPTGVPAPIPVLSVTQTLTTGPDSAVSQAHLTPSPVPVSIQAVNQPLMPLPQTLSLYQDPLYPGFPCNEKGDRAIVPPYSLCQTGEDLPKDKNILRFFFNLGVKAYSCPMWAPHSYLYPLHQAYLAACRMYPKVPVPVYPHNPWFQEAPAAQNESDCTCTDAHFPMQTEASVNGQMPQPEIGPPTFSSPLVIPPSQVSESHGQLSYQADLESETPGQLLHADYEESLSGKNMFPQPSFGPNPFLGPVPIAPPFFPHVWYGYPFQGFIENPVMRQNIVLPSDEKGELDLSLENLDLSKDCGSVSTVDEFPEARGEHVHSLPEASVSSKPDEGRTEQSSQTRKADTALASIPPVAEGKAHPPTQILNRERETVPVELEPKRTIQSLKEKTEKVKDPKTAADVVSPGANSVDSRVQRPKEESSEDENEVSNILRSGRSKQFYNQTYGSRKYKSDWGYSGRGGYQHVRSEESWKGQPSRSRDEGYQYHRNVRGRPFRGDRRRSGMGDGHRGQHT
In short: as §1

OTUD5 = target: T5, OTUD5 (UniProt Q96G74)
T5 sequence (whole entry): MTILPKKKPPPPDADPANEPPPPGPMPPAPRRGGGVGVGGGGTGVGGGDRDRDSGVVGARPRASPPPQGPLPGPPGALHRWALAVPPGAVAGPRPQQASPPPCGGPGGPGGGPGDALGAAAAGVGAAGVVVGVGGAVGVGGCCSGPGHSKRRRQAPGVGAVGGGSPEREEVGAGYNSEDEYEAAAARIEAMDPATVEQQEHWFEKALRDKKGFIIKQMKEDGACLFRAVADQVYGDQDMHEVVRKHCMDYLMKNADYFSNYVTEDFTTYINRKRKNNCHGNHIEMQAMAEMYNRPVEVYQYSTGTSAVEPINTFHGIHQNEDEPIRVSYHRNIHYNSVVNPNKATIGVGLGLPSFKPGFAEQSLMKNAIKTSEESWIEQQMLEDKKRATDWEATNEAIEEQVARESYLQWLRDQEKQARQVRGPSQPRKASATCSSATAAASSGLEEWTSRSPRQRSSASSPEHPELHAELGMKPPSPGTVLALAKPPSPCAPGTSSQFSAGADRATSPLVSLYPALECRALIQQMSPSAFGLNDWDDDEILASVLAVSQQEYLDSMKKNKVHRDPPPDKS
In short: as §1

Measured: log2 ratio of Biotin-Ahx-Ub-VS probe labelling

Cc1nc(CNC(=O)CCl)c2ccccn12.Cl
inactive: ALG13 -0.085 | ATXN3 -0.101 | BAP1 -0.847 | EIF3F -0.26 | EIF3H 0.233 | FAM105A -0.142 | OTUB1 -0.107 | OTUD4 -0.199 | OTUD5 -0.159
